Test results from PubChem BioAssay (NCI).
Several values for one entry are separate records, joined by “and”; a condition that tells them apart may be missing. Equal entries are not always repeated. This is part of a sample that, as a whole, favours compounds with a hit. Of some 79,000 tested, about 15% had one in any assay. Cut-off read from the data, not from the text of the source: active = growth inhibition above about 70%; inactive = the rest. Where a SMILES comes first, the peptide text is derived from it. The star is where a group is joined. Boc = CC(C)(C)OC(=O)*

Assays:
[1] = NCI Yeast Anticancer Drug Screen. Data for the rad50 strain (AID 155);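 note: 0% = growth of vehicle-only cultures of the same strain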; details: S. cerevisiae rad50 strain growth inhibition; at 50.0 µM; stronger effect = higher value
Summary of the method: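 A DNA repair-deficient yeast mutant serves as the test organism; compound-induced growth inhibition is calculated against vehicle-treated cells.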

[2] = NCI Yeast Anticancer Drug Screen. Data for the mec2-1 strain (AID 157); details: S. cerevisiae mec2-1 strain, at 50.0 µM, stronger effect = higher value
Summary of the method: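 Test agents were screened against the mec2-1 yeast strain, with defined DNA repair or cell cycle alteration. Growth was scored as inhibition against vehicle-only controls.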

[3] = NCI Yeast Anticancer Drug Screen. Data for the sgs1 mgt1 strain (AID 161);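 note: 0% = growth of cultures given vehicle only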; details: S. cerevisiae sgs1 mgt1 strain, at 50.0 µM, stronger effect = higher value
Summary of the method: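 Test agents were incubated with a DNA-repair-mutant yeast strain. Growth was then read and compared against vehicle-treated controls.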

[4] = NCI Yeast Anticancer Drug Screen. Data for the cln2 rad14 strain (AID 165);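 note: 0% = growth equal to vehicle treated cultures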; details: S. cerevisiae cln2 rad14 strain, at 50.0 µM, stronger effect = higher value
Summary of the method: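 Growth of compound-exposed yeast (cln2 rad14 genotype) measured and expressed as inhibition relative to vehicle.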

[5] = NCI Yeast Anticancer Drug Screen. Data for the bub3 strain (AID 167); details: S. cerevisiae bub3 mutant strain, at 50.0 µM, stronger effect = higher value
Summary of the method: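 Inhibition values come from growth of compound-treated mutant yeast normalised to vehicle-treated controls.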

[6] = NCI Yeast Anticancer Drug Screen. Data for the mlh1 rad18 strain (AID 175); details: S. cerevisiae mlh1 rad18 strain growth inhibition; at 50.0 µM; stronger effect = higher value
Summary of the method: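 In this whole-cell yeast screen, a strain with altered DNA damage repair is challenged with compound, and its growth is measured against matched vehicle-treated controls.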

Measured: growth inhibition

CC(=O)Nc1cc(NC(C)=O)c2ccccc2c1O
inactive: [1] -2.65% and 4.1% | [2] 22% and 5.85% | [3] 13.2% and 8% | [4] 6.05% and 25.1% | [5] 18.9% and 14.3% | [6] 2.7% and 6.75%

CC(=O)c1c(-c2cccc3ccccc23)c(C#N)c(=S)n(C2OC(CO)C(O)C(O)C2O)c1C (stereo not given)
inactive: [1] -18.7% and 15.5% | [2] 12.1% and 15% | [3] 2.25% and 32% | [4] 12.3% and 28.2% | [5] 21.1% and 32.1% | [6] 1.55% and 44.9%

O=C(O)C1(O)C[C@@H](O)C(O)[C@H](O)C1 (stereo not given in full)
inactive: [1] 4.9% and -19.3% | [2] 0.15% and -14.2% | [3] -3.65% and -30.1% | [4] 21.2% and 23.8% | [5] -4.65% and -2.35% | [6] 3.6% and -2.65%

CC1(O)C(=O)OC(CO)C1O (stereo not given)
inactive: [1] 1.4% and 7.1% | [2] 1.6% and 7.15% | [3] -3.45% and -1% | [4] -15.8% and -6.6% | [5] -5.65% and 2.4% | [6] 5.1% and 3.25%

COC(=O)C(C)NC(=O)C(CCSC)NC(=O)C(Cc1ccccc1)NC(=O)OC(C)(C)C (stereo not drawn) (Boc-Phe-Met-Ala-OMe; configuration not given here)
inactive: [1] -7.05% and 1.75% | [2] -15.3% and 1.15% | [3] 2.4% and 6.3% | [4] 5.05% and 10.7% | [5] 0.15% and -11.9% | [6] 12.4% and -70.9%

OCC(O)C1OC(Oc2ccccc2)C(O)C(O)C1O (stereo not given)
inactive: [1] 2.5% and 35.6% | [2] 32.9% and -1.85% | [3] -6.75% and 4.1% | [4] -3% and -28.4% | [5] 31.3% and 7.35% | [6] 24% and 17.4%

NC1CCCCCCC1
inactive: [1] 4.85% and 5.55% | [2] -4.95% and 2.2% | [3] 0.75% and 3.8% | [4] -4.2% and 1% | [5] 9.85% and 3.6% | [6] 0.55% and 2.7%

OC1CC2CCC(C1)S2 (stereo not given)
inactive: [1] -1.3% and 4.3% | [2] -25.3% and -2.75% | [3] -3.7% and 13.3% | [4] 9.85% and 13.3% | [5] 2.5% and 4.4% | [6] -11.6% and -1.55%

Nc1ccc(C(=O)NCC(=O)O)cc1
inactive: [1] 13.4% and 10.3% | [2] 3.65% and -4.8% | [3] 3.25% and 5.05% | [4] -41.3% and 15.2% | [5] 6.75% and -3.5% | [6] 0.4% and 16.7%

N#CC(c1ccc([N+](=O)[O-])cc1)C(CC(=O)c1ccccc1)c1ccccc1 (stereo not given)
inactive: [1] -1.3% and -14.2% | [2] -3% and -14.6% | [3] -15.2% and -17.2% | [4] -28.3% and -46.9% | [5] 37.8% and 12.6% | [6] 36.5% and 14.3%

O=C1C2C3C=CC(C3)C2C(=O)N1O (stereo not given)
inactive: [1] 18.1% and 24.3% | [2] -7.6% and -8.3% | [3] 7.1% and 11.2% | [4] 10% and 10.6% | [5] 25.1% and 3.05% | [6] 11.4% and 18.5%

CC(=O)O[C@@H]1C[C@H](C)CC[C@H]1C(C)C
inactive: [1] 5.85% and 0.6% | [2] -9.8% and -2.35% | [3] -3.05% and -3.7% | [4] 5.8% and 23% | [5] 4.5% and -1.45% | [6] -3.4% and -0.8%

O=C1C=CC(=O)O1 (tested in a mixture with another compound)
inactive: [1] 13.5% and 5.85% | [2] 18% and 1.85% | [3] 10.6% and 2.55% | [4] 38.1% and 4.45% | [5] 30.9% and 17% | [6] 22.4% and 13.3%

CC/C(=N/NC(N)=O)C1=CCCCC1
inactive: [1] -5.6% and 3.4% | [2] -3.7% and -0.85% | [3] -1.5% and -15.2% | [4] -35.5% and -33.9% | [5] -15.2% and -9.7% | [6] -0.4% and -14.7%

c1ccc(Cc2nc3ccccc3[nH]2)cc1
inactive: [1] -13.5% and -2.5% | [2] -33.8% and -4.1% | [3] -10.4% and -18.9% | [4] -4.9% and 2.65% | [5] -28.8% and -13.8% | [6] 0.7% and -16.4%

O=C(Nc1nn[nH]n1)c1nc(-c2ccccc2)cc(=O)[nH]1
inactive: [1] -15.6% and -10.2% | [2] -3.75% and 9.5% | [3] 7.35% and 5.4% | [4] -49.8% and 1.15% | [5] 5.7% and -5.95% | [6] 1.95% and -2.25%

CC(=O)C(C)(CCC#N)CCC#N
inactive: [1] -7.25% and 12.7% | [2] 12.1% and -9.2% | [3] -1.4% and -1% | [4] -3.95% and -36.5% | [5] 9.35% and -5.15% | [6] -12.1% and 27%

O=c1c(O)c(-c2ccc(O)c(O)c2)oc2cc(O)ccc12
inactive: [1] -15.2% and -57% | [2] -14.6% and -40.4% | [3] -3.25% and -24.9% | [4] 0.2% and -25% | [5] -15.1% and -48.1% | [6] -3.7% and -37.3%

Cc1cc(=O)cc(C)o1
inactive: [1] -11.2% and 18.4% | [2] -12.8% and 5.6% | [3] -10.2% and -20.6% | [4] -2.45% and -47.6% | [5] 2.35% and -5.85% | [6] -8.55% and 0.05%

O=C(O)C1OC1C(=O)O (stereo not given)
inactive: [1] -24.1% and -0.45% | [2] -30.2% and -4.6% | [3] -23.9% and -5.4% | [4] -39.7% and -23.8% | [5] -21.5% and -5.95% | [6] -10.4% and 13.7%
